Shown are actives, neighbours in structure and some others; about 21% of the full set was active somewhere.
CHX counter: counter-screen for Shiga toxin inhibitors: cycloheximide protein synthesis inhibition; hit rate 12% among 300,000; max response, %; AID 2314; cell reporter, cycloheximide protein synthesis inhibition counterscreen; in the data active = max response mostly above about 13%, no sharp cut-off; inactive = mostly below about 14%; note: read at 38.3 µM for the half of the compounds with a filed dose
Shiga inhibitor: Shiga toxin inhibition; Vero cells, Shiga toxin protein synthesis inhibition reporter; inhibition, % at 38.7 µM; hit rate 9.2% among 290,000; in the data active = inhibition mostly above about 28%, no sharp cut-off; inactive = mostly below about 43%
Pf growth 96h: P. falciparum growth inhibition at 96 hours; P. falciparum luciferase reporter growth, 96 h; Potency, µM (top dose mostly 28.7 µM), most hits filed as inhibitors; hit rate 6.9% among 320,000; AID 504834
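P. falciparum expressing integrated firefly luciferase, in erythrocytes at 2% hematocrit, 0.05% parasitemia, incubated with compounds 96 h at 37 C, 5% CO2. Growth inhibition read as loss of luminescence; two-generation exposure targets delayed-death apicoplast inhibitors.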
Pf growth 48h: P. falciparum growth inhibition at 48 hours (one generation) | P. falciparum luciferase growth in erythrocytes, 48 h | Potency, µM (top dose mostly 28.7 µM), hits mostly inhibitors | hit rate 5.9% among 310,000
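Parasite viability was followed by luminescence of a genomically integrated firefly luciferase. Cultures held 0.1% parasitemia at 2% hematocrit (final), incubated under 5% CO2 at 37 C.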
A number is an active result; i = inactive; ? = inconclusive; nt = not tested or not shown. Unless noted, calls come from the whole dose curve; as a rule, active = well fitted inhibition curve with a large enough effect; inconclusive = small, poorly fitted or top-dose-only effect, or another doubt; inactive = no such curve, though single readings can be large or run the other way.

SMILES	CHX counter	Shiga inhibitor	Pf growth 96h	Pf growth 48h
COc1ccc(C(=O)N2CCN(Cc3nc(CC4CC4)no3)CC2)cc1	i	i	?	i
CCn1c2ccccc2c2cc(/C(C)=N/O)ccc21	i	i	i	i
Cc1cc(NC(=O)COc2ccccc2)n(-c2ccccc2)n1	i	i	i	i
Cc1cc(C)n2nc(SCC(=O)c3ccccc3)nc2n1	14	i	i	i
CC(NC(=O)c1ccco1)C(=O)N1CCCCC1 (configuration not stated)	i	i	?	i
CCOC(=O)c1[nH]c2ccc(OC)cc2c1NC(=O)c1cccc(OC)c1	i	i	?	i
O=C(c1ccoc1)N1CCC(CO)(CCc2ccccc2)CC1	i	i	12µM	i
COc1cc(-c2nc(C(=O)NC3CCCCC3)cc3c2[nH]c2ccccc23)cc(OC)c1OC	i	i	?	6.57µM
Nc1ccc(SCC(=O)Nc2cccc([N+](=O)[O-])c2)cc1	37	i	i	i
O=C(N/N=C/c1ccc([N+](=O)[O-])o1)c1sc2ccccc2c1Cl	i	i	1.65µM	?
O=C(NC(=S)Nc1ccccc1N1CCCC1)c1ccco1	i	i	?	?
COc1cc(NC(=O)c2sc(C)nc2C)c(OC)cc1NC(=O)c1ccccc1	i	i	i	i
COc1cc(OC)cc(C(=O)N2CCN(C(=O)c3cccnc3)CC2)c1	i	i	15µM	?
COc1ccc(OCC(=O)NNc2c3ccccc3nc3ccccc23)cc1	i	i	2.1µM	7.4µM
CCOC(=O)c1cnc(-n2nc(C)cc2C)nc1Oc1ccc(C#N)cc1	i	i	i	i
CC1=NN(c2ccccc2)C(=O)C1(C)C	i	i	9.3µM	i
CCOc1ccc(NC(=O)CSc2nnc(-c3ccco3)n2N)cc1	i	i	i	i
O=C(Nn1cnc2ccccc2c1=O)c1ccccc1F	11.2	i	i	i
Cc1ccnc(NC(=O)CCS(=O)(=O)c2ccccc2)c1	18	i	i	i
CC(=O)NNS(=O)(=O)c1scc(S(=O)(=O)c2ccc(Cl)cc2)c1C	i	i	i	i
COc1ccc(-c2nnc(SCC(=O)c3cccs3)n2-c2ccc(Cl)cc2)cc1	40	75	i	?
CN(C)S(=O)(=O)c1ccc(N2CCCC2)c(C(=O)N2CCN(S(=O)(=O)c3cccc(F)c3)CC2)c1	nt	nt	i	10µM
Cc1ccc2nc(Cl)c(/C=N/NC(=O)c3ccccc3O)cc2c1	i	i	?	i
CC(C)N1CCc2c(sc(NC(=S)NC(=O)c3ccccc3)c2C#N)C1	45	39	0.47µM	10µM
N#C/C(=C\c1ccc(F)cc1F)S(=O)(=O)c1ccccn1	i	i	i	i
SMILES	CHX counter	Shiga inhibitor	Pf growth 96h	Pf growth 48h
COc1cc(OC)cc(N2C(=O)CC(N3CCC(C(=O)N4CCCCC4)CC3)C2=O)c1 (configuration not stated)	i	i	15µM	i
COc1ccc(/C=N/NC(=O)c2ccc(Br)o2)cc1Cn1cc([N+](=O)[O-])cn1	38.9	76.9	i	i
COc1ccccc1CNC(=O)CN(Cc1ccc(Cl)cc1)S(C)(=O)=O	i	i	i	i
COc1ccc(N2CC(C(=O)Nc3nnc(SCC(=O)NC4CCCC4)s3)CC2=O)cc1 (configuration not stated)	i	i	6.57µM	i
COc1ccccc1NS(=O)(=O)c1cc(NC(=O)C(C)C)ccc1N1CCCCC1	i	i	?	i
O=C(CCS(=O)(=O)c1ccc(Br)cc1)NCc1ccc(F)cc1	i	i	10.4µM	i
COc1ccc(Cl)cc1NC(=S)NCCCN1CCCC1=O	i	i	i	i
O=S(=O)(C(=CNc1ccccc1)S(=O)(=O)c1ccccc1)c1ccccc1	i	i	10µM	i
Cc1ccc2nc(SCC(=O)c3c(C)[nH]c4ccccc34)[nH]c2c1	21	i	i	i
CCc1ccc(NC(=O)CSc2nc(=O)n(CCCN(C)C)c3c2CCC3)cc1	nt	nt	i	?
CSCc1ccc(C(=O)Nc2ccc(C(N)=O)cc2)cc1	28	50	i	i
O=C(N/N=C/c1ccc(OC(=O)c2ccco2)cc1)c1ccccn1	27	39	?	i
COc1cccc(NC(=O)CN(C)C(=O)C(C)Sc2ccccc2)c1 (configuration not stated)	nt	nt	i	?
CN(CCc1cnn(C)c1)Cc1cn[nH]c1-c1ccc(-c2ccccc2)cc1	17	43	?	i
Cc1ccc2nc(SCC(=O)c3cc(C)n(C)c3C)[nH]c2c1	i	i	i	nt
COc1cc(Nc2ccccc2Cl)c([N+](=O)[O-])nc1[N+](=O)[O-]	i	i	15µM	nt
Oc1ccc(C2C(c3ccccc3)=NN=C(c3ccccc3F)N2O)c(O)c1 (configuration not stated)	i	i	?	i
CC(C)CC(CSc1ccc(Br)cc1)N1CCN(CC(C)C)CCC1=O (configuration not stated)	80	108	nt	nt
